Among the test systems are T-47D breast; BT-549 breast; MDA-MB-435 melanoma; SW-620 colon; MCF7 breast; HCT-116 colon; HCC-2998 colon; KM12 colon.
Holding throughout (experiment): NCI-60 one-dose screen, 48 h (100 = growth as untreated, 0 = no growth, -100 = all killed)
Settings in all cases: 10 µM unless noted

Compounds without any hit were thinned out: in the full panel of roughly 83,000, 20% have a hit.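 Plates (96-well) were seeded with cells, treated with compound at one concentration, and incubated for 48 hours before percent growth was determined.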 Values without a mark were called inactive. Active and inactive are the calls of the source. Rule for the calls: active = growth percent below 10; inactive = the rest.

Consider 16 compounds from PubChem BioAssay (NCI).

Regarding `CCOC(=O)c1c(O)cc(-c2ccccc2)cc1-c1sc(N(C)Cc2ccccc2)nc1Cl`, the growth is 93.5% in the experiment on T-47D breast; 42.7% in the experiment with BT-549 breast; 101% with MDA-MB-435 melanoma; 96.5% with SW-620 colon; 94% with MCF7 breast; -85.6% (active) in the experiment with HCT-116 colon. For the same compound, the growth was 103% in the experiment with HCC-2998 colon and 104% with KM12 colon.
For `NC(=O)C1(N2CCCCC2)CCN(CCCC(=O)c2ccc(F)cc2)CC1`, the growth in the experiment on T-47D breast is 44%; in the experiment with BT-549 breast, 56.3%; with MDA-MB-435 melanoma, -48.3% (active); in the experiment with SW-620 colon it was 19.6%; with MCF7 breast it was 20%; in the experiment with HCT-116 colon, 19.3%. The growth in the experiment on HCC-2998 colon was 11%; with KM12 colon it was 15.8%.
For the compound `CCCCCN1C=C/C(=C\C(=O)N(C)c2cccc3ccccc23)c2ccccc21`, the growth in the experiment on T-47D breast was 87.9%; in the experiment on BT-549 breast, 99.4%; with MDA-MB-435 melanoma it was 100%; in the experiment with SW-620 colon, 94.3%; in the experiment on MCF7 breast, 91.3%; in the experiment with HCT-116 colon, 86.9%. Moreover, the growth with HCC-2998 colon was 102%; in the experiment on KM12 colon, 103%.
`CCCCCCCCCCCC(=O)C(CCCCCCCCCC)C(=O)Nc1ccccc1` (stereo not drawn): the growth in the experiment with T-47D breast was 92.1%; with BT-549 breast it was 114%; in the experiment with MDA-MB-435 melanoma, 110%; with SW-620 colon it was 107%; in the experiment with MCF7 breast it was 108%; with HCT-116 colon it was 93.8%. Moreover, the results for the growth in the experiment with HCC-2998 colon and in the experiment with KM12 colon were 101% and 106%, respectively.
As for `O=c1nc2n(nc1/C=C/c1ccco1)CC(c1ccc(Cl)cc1)=NN2`, the growth in the experiment on T-47D breast was 49.7%; in the experiment on BT-549 breast, 84.1%; in the experiment on MDA-MB-435 melanoma, 110%; in the experiment with SW-620 colon, 102%; in the experiment with MCF7 breast, 22.2%; in the experiment with HCT-116 colon it was 99%. For the same compound, the growth is 110% in the experiment with HCC-2998 colon and 115% with KM12 colon.
For the compound `Cc1cc(Nc2cccc(C(F)(F)F)c2)n2c(nc3ccccc32)c1C#N`, the growth with T-47D breast was 8.68% (active); in the experiment on BT-549 breast it was 19.4%; in the experiment with MDA-MB-435 melanoma it was 45.5%; in the experiment on SW-620 colon it was 23.8%; with MCF7 breast, 36.3%; with HCT-116 colon it was 39.6%. In addition, the growth was 46.3% in the experiment with HCC-2998 colon and 20.9% in the experiment on KM12 colon.
Regarding `COc1ccc(-c2nc(N/N=C/c3c[nH]c4ccccc34)nc(N3CCOCC3)c2C#N)cc1`, the growth with T-47D breast is 94.9%; with BT-549 breast, 97%; with MDA-MB-435 melanoma, 108%; in the experiment on SW-620 colon, 72.6%; with MCF7 breast, 80.2%; in the experiment on HCT-116 colon, 59.8%. Besides, the growth is 100% in the experiment with HCC-2998 colon and 83.9% with KM12 colon.
For the compound `COc1cc(C(=O)/C=C/c2c(C)n([O-])c3ccc(Cl)cc3[n+]2=O)cc(OC)c1OC`, the growth is 29.8% in the experiment on T-47D breast; 64.7% with BT-549 breast; 49.4% in the experiment with MDA-MB-435 melanoma; 24.2% with SW-620 colon; 30.4% in the experiment with MCF7 breast; 15.4% in the experiment with HCT-116 colon. Also, the figures for the growth in the experiment with HCC-2998 colon and with KM12 colon were 100% and 73.1%, respectively.
For `COc1ccc(CNC(=O)COc2ccc(/C=N/Nc3nc4ccccc4s3)cc2)cc1`, the growth in the experiment on T-47D breast was 14.7%; in the experiment with BT-549 breast, 12.9%; in the experiment with MDA-MB-435 melanoma, 7.82% (active); in the experiment on SW-620 colon, 38.6%; in the experiment with MCF7 breast it was 42.1%; in the experiment on HCT-116 colon, 10.6%. Also, the growth was 53.5% in the experiment on HCC-2998 colon and 1.51% (active) with KM12 colon.
Take `COc1ccccc1C(C[N+](=O)[O-])c1c(-c2ccccc2)[nH]c2cc(C)ccc12` (stereo not drawn): the growth with T-47D breast was 32.2%; with BT-549 breast it was 80.1%; in the experiment with MDA-MB-435 melanoma it was 13.8%; in the experiment on SW-620 colon, 54.6%; with MCF7 breast, 55.6%; with HCT-116 colon it was 53.8%. For the same compound, the growth was 93.6% in the experiment with HCC-2998 colon and 63.1% in the experiment with KM12 colon.
Turning to `Cc1ccc(C2CC(c3cccc(Nc4ccncc4)c3)=NN2c2cc(Cl)cc(Cl)c2)cc1` (stereo not drawn), the growth in the experiment on T-47D breast is 80.3%; in the experiment with BT-549 breast, 101%; with MDA-MB-435 melanoma, -63.2% (active); in the experiment with SW-620 colon, -58% (active); in the experiment on MCF7 breast, -45.1% (active); in the experiment with HCT-116 colon it was -78.1% (active). Moreover, the growth in the experiment on HCC-2998 colon is -77.7% (active); with KM12 colon, -67.5% (active).
On to `N#CSCC1CC(O)(c2ccccc2)C(c2ccccc2)C(c2ccc(F)cc2)O1` (stereo not drawn), for which the growth was 9.18% (active) with T-47D breast; 5.69% (active) with BT-549 breast; -0.166% (active) in the experiment with MDA-MB-435 melanoma; -1.6% (active) with SW-620 colon; 5.64% (active) with MCF7 breast; -63.9% (active) in the experiment with HCT-116 colon. The results for the growth in the experiment with HCC-2998 colon and in the experiment on KM12 colon were 74.8% and 4.67% (active), respectively.
For `CC(=O)OC1CCC2(C)C(CCC3C4CC=C(C(C)=O)C4(C)OC(=O)CC32)C1` (stereo not drawn), the growth was 17.4% with T-47D breast; 28.8% in the experiment on BT-549 breast; 20.4% in the experiment on MDA-MB-435 melanoma; -48.7% (active) in the experiment on SW-620 colon; 11.2% with MCF7 breast; -98.9% (active) in the experiment on HCT-116 colon. The growth was 73.8% in the experiment on HCC-2998 colon and 81.6% with KM12 colon.
As to `c1cnc2nc3c(cc2c1)oc1ccccc13`, the growth with T-47D breast was 100%; in the experiment with BT-549 breast it was 98.8%; in the experiment on MDA-MB-435 melanoma it was 103%; with SW-620 colon, 99.4%; with MCF7 breast, 86.6%; in the experiment on HCT-116 colon, 101%. For the same compound, the growth was 100% in the experiment with HCC-2998 colon and 98.2% in the experiment with KM12 colon.
Regarding `CC[N+](CC)(CCCC(C)[N+]1(Cc2ccccc2)C(C)=CC=C1C)Cc1ccccc1` (stereo not drawn), the growth in the experiment on T-47D breast was 77.7%; in the experiment with BT-549 breast it was 82.9%; in the experiment on MDA-MB-435 melanoma it was 82.8%; in the experiment on SW-620 colon, 89%; in the experiment with MCF7 breast it was 81%; in the experiment with HCT-116 colon, 47.6%. The growth in the experiment with HCC-2998 colon was 80.8%; with KM12 colon it was 81.7%.
As to `CCCCCCCCCCN=C(N)N=C(N)N`, the growth was 29.4% in the experiment on T-47D breast; 15.6% in the experiment with BT-549 breast; 37.7% in the experiment with MDA-MB-435 melanoma; 58.5% in the experiment on SW-620 colon; 32.9% in the experiment on MCF7 breast; 41.9% in the experiment on HCT-116 colon. In addition, the growth is 49.5% in the experiment with HCC-2998 colon and 28.5% with KM12 colon.
